In ChEMBL document CHEMBL3988442, “University of Dundee, Small-Polar-MMV Screening Library” (2021):
In all, about 48,000 compounds went through this assay and about 13,000 (27%) showed an effect of 50% or more. This is one part of the list.

What follows are compounds tested on Wolbachia pipientis (assay: Anti-Wolbachia Cell-Based Screen). Conditions: 5 µM.
Assay type: functional
Design: scale not given: in the data most compounds retested in dose-response had high values
In the case of `CCN1C[C@H]2C3(CCN(C(=O)NC(C)C)CC3)CC[C@@]2(C(=O)N(C)C)C1.O=C(O)C(F)(F)F`, the “Percent Effect” value is reported as -2.762%.
In the case of `COc1c(C2CCCN2C(=O)c2cnn(C)c2C2CC2)c(C)nn1C` (configuration not stated), the “Percent Effect” value is reported as -4.592%.
With `CN1C(=O)C2(CCN(S(C)(=O)=O)CC2)c2cc(F)ccc21.Cl` the “Percent Effect” value was -38.1%.
For `CCOC(C)c1noc(CN2CCN(CC3CCCC3)CC2)n1` (configuration not stated), the “Percent Effect” value was -4.058%.
In the case of `CS(=O)(=O)CCCC(=O)Nc1cc(Cl)c(Cl)cn1`, the “Percent Effect” value is reported as 1.598%.
With `CN(C)CCC1CCCCN1Cc1cnc(-c2ccccn2)nc1` (configuration not stated) the “Percent Effect” value was -28.12%.
`CC1=N[C@@]2(CC[C@@H]3CN(C(=O)NCC(C)C)C[C@@H]32)C(=O)N1CC(C)C` was tested, and the “Percent Effect” value was 8.203%.
In the case of `CN(Cc1ccco1)C(=O)CN1CCc2ccccc2C1`, the “Percent Effect” value is reported as -0.07899%.
In the case of `Cn1nc2c(cc1=O)CN(CC(=O)NC1CCCCNC1=O)CC2` (configuration not stated), the “Percent Effect” value is reported as 4.736%.
With `CCOC(C(=O)N1CCn2c(CC)nnc2C1)c1ccccc1` (configuration not stated) the “Percent Effect” value was 26.72%.
In the case of `O=C(C1CCCc2[nH]ncc21)N1CCCC2(C1)OCCO2` (configuration not stated), the “Percent Effect” value is reported as 23.68%.
In the case of `Cc1ccccc1[C@@H]1CN(Cc2nc3ncccn3n2)C[C@H]1C(=O)O`, the “Percent Effect” value is reported as -5.6%.
`Cc1cccc(CN2C(=O)CO[C@@H]3CN(CCO)C[C@H]32)c1.O=C(O)C(F)(F)F` was tested, and the “Percent Effect” value was 23.75%.
With `CNc1ncc(CN(C)Cc2cc(O)c3cccc(Cl)c3n2)cn1` the “Percent Effect” value was -16.65%.
With `Cc1cccc(NC(=O)N2CCCn3cnc(CN4CCCC4)c3C2)c1.O=C(O)C(F)(F)F` the “Percent Effect” value was -10.04%.
`CN1CCN(S(C)(=O)=O)c2cc(F)ccc21` was tested, and the “Percent Effect” value was -2.725%.
For `C=C(C)COCCNC(=O)Nc1cccc(Cn2nc(C)nc2C)c1`, the “Percent Effect” value was -4.389%.
In the case of `CCc1c(C)nn(CCN2CC3(CCOC3)CCC2=O)c1C` (configuration not stated), the “Percent Effect” value is reported as -12.78%.
With `COc1ccnc(CN2CCCC(CCc3ccc(F)cc3)C2)c1OC` (configuration not stated) the “Percent Effect” value was -12.62%.
For `CC[C@@H](C)[C@@H](N)C(=O)Nc1cccc(-c2cnc(NCCO)nc2)c1`, the “Percent Effect” value was 122.5%.
For `O=C(CCOc1cccc(F)c1)N1CCCC(n2cccn2)C1` (configuration not stated), the “Percent Effect” value was 114%.
In the case of `Cc1ccc(S(C)(=O)=O)cc1C(=O)N(C)Cc1ccco1`, the “Percent Effect” value is reported as 9.899%.
In the case of `O=C(NCc1nc(NC2CCCC2)c2cc(Cl)ccc2n1)c1ccoc1`, the “Percent Effect” value is reported as 13.57%.
In the case of `Cn1cc(C(=O)Nc2ccc3c(c2)CN(C(=O)C2CC2)CC3)nn1`, the “Percent Effect” value is reported as 116.9%.
With `O=C(c1cccc(-c2ncc[nH]2)c1)N1CC[C@H](CO)[C@@H](O)C1` the “Percent Effect” value was -2.343%.
`CCn1ncc2c1NC(=O)C(C#N)C21CCCC1` (configuration not stated) was tested, and the “Percent Effect” value was 21.97%.
With `CCCn1cc(Cl)c(C(=O)N2C[C@H]3C[C@H](OC)C[C@H]3C2)n1` the “Percent Effect” value was 128.4%.
For `CCc1nc(Cn2c(=O)n(C)c3ccccc32)no1`, the “Percent Effect” value was -3.957%.
In the case of `CC(=O)N1CCC(Nc2cc(F)ccc2OCC2CCCO2)CC1` (configuration not stated), the “Percent Effect” value is reported as 103.1%.
With `CN(Cc1nccn1C)c1ccc(-c2nccn2C)nn1` the “Percent Effect” value was -5.677%.
`Cc1nc(CCC(N)=O)cc(C2CCCCN2S(C)(=O)=O)n1` (configuration not stated) was tested, and the “Percent Effect” value was 110.4%.
In the case of `Cc1ccc(CN2CCC3(CCC3NS(=O)(=O)c3ccccc3)CC2)o1.O=C(O)C(F)(F)F` (configuration not stated), the “Percent Effect” value is reported as -9.512%.
With `CCC(C(=O)NCc1cc(N2CCOCC2)ncn1)n1cccn1` (configuration not stated) the “Percent Effect” value was -0.1761%.
In the case of `Cc1nc(C)c(C(=O)N2CCCC2(C)C(=O)NC2CCCC2)s1` (configuration not stated), the “Percent Effect” value is reported as 95.95%.
In the case of `CC1CCN(C(=O)CCN2Cc3ccccc3C[C@H]2C(N)=O)C1` (some centres not stated), the “Percent Effect” value is reported as -2.608%.
With `COc1ccnc(N2CCN(C(=O)c3cscn3)CC2)n1` the “Percent Effect” value was 2.321%.
For `Cc1ccccc1C1CCN(C(=O)CCNC(=O)C(C)(C)C)C1` (configuration not stated), the “Percent Effect” value was -3.334%.
`Cc1ccc(C(=O)N2CCC3(CC2)CC(c2ccccc2)C(=O)N3)cn1.O=C(O)C(F)(F)F` (configuration not stated) was tested, and the “Percent Effect” value was -11.02%.
With `Cc1nc(N)ncc1C(=O)N1CCCC1(C)C(=O)N(C)C` (configuration not stated) the “Percent Effect” value was 88.37%.
In the case of `CN(Cc1cnn(C)c1)C(=O)CN1CCCC(Cn2cncn2)C1` (configuration not stated), the “Percent Effect” value is reported as 99.58%.
`CNC(=O)C1CN(c2ncccn2)CCN1Cc1ccccc1` (configuration not stated) was tested, and the “Percent Effect” value was 91.24%.
For `Cc1nccc(CNS(=O)(=O)N(C)Cc2ccc(Cl)cc2)n1`, the “Percent Effect” value was -3.155%.
For `CC(C)(C)C(=O)N1CC[C@H]2NC(=O)N(c3ccc(F)cc3)C(=O)[C@H]21`, the “Percent Effect” value was -4.362%.
With `O=C(c1ccc(F)c(F)c1)N1CCCCC1c1nc[nH]n1` (configuration not stated) the “Percent Effect” value was 17.06%.
For `CN1CCC(n2nc(CC3CC3)nc2-c2ccc(F)cc2Cl)CC1`, the “Percent Effect” value was 106.3%.
With `O=C(NCC1CC1)C1CN(C(=O)c2ccco2)CC12CCOCC2` (configuration not stated) the “Percent Effect” value was -3.478%.
`Cn1cc(CNC2CCc3c(ccc(=O)n3C)C2)cn1` (configuration not stated) was tested, and the “Percent Effect” value was 106.3%.
For `Cc1nn(C)c2nc(N(Cc3ccncc3)CC3CCCO3)sc12` (configuration not stated), the “Percent Effect” value was -11.41%.
In the case of `CN1CCN(C[C@@H]2CN(Cc3c(Cl)cncc3Cl)C[C@@H]2CO)CC1`, the “Percent Effect” value is reported as -1.243%.
In the case of `CCn1nnc2c1C(COC)CN(C(=O)Cc1cccs1)C2` (configuration not stated), the “Percent Effect” value is reported as -3.417%.
For `CCN1CCN(CC(O)c2ccc(F)cc2)CC1` (configuration not stated), the “Percent Effect” value was 5.506%.
In the case of `Cn1ccnc1CN1CCC2(CC(=O)N(c3ccc4c(c3)OCO4)C2)C1.O=C(O)C(F)(F)F` (configuration not stated), the “Percent Effect” value is reported as -22.94%.
`COc1cc(C(N)=O)c(N(C)S(C)(=O)=O)cc1OC` was tested, and the “Percent Effect” value was -14.68%.
With `Cc1cc(CS(=O)(=O)c2ccccc2)no1` the “Percent Effect” value was -12.79%.
With `COCCN(CCOC)Cc1c(C)nc2ccccc2c1O` the “Percent Effect” value was 87.45%.
For `Cc1ccc(NC(=O)C2CSCN2C(=O)c2cnccn2)c(C)c1` (configuration not stated), the “Percent Effect” value was -0.3998%.
With `CSc1ccc(CNC(c2ccccc2)c2nccn2C)cc1` (configuration not stated) the “Percent Effect” value was -1.677%.
With `Cc1nc2ccc(CN3CC4(CCOC4)CCC3=O)cc2[nH]1` (configuration not stated) the “Percent Effect” value was 9.533%.
`Cc1nc(S(=O)(=O)CCn2cccn2)n(CC2CCCO2)c1C` (configuration not stated) was tested, and the “Percent Effect” value was -14.31%.
In the case of `O=C(c1ccc2c(c1)[nH]c(=O)n2C1CCCC1)N1CCSCC1`, the “Percent Effect” value is reported as 1.159%.
In the case of `Cn1nnc2c1C(COCc1ccccn1)CN(C(=O)c1ccsc1)C2.O=C(O)C(F)(F)F` (configuration not stated), the “Percent Effect” value is reported as -2.517%.
With `CC(C)N(C)S(=O)(=O)N(C)Cc1ccc2c(c1)OCCO2` the “Percent Effect” value was 98.7%.
In the case of `O=C(c1ccc(Cl)o1)N1CCCN(Cc2cscn2)CC1`, the “Percent Effect” value is reported as 4.253%.
With `COc1cc(N2CC3(CCN(S(=O)(=O)C4CC4)C3)C2)ncn1` the “Percent Effect” value was -10.78%.
In the case of `CC(=O)N1CC[C@@]2(O)CCCC[C@H]2[C@@H]1c1ccc2c(c1)OCO2`, the “Percent Effect” value is reported as 121.2%.
With `CCOCCN1Cc2ncn(C)c2C(COCC2CCOCC2)C1.O=C(O)C(F)(F)F.O=C(O)C(F)(F)F` (configuration not stated) the “Percent Effect” value was -3.886%.
`O=C(CSC1=NS(=O)(=O)c2cc(F)ccc2N1)Nc1cccc(Cl)c1` was tested, and the “Percent Effect” value was 1.822%.
`COC(=O)c1cccn1C1CCN(CCN2C(=O)CCC2=O)CC1` was tested, and the “Percent Effect” value was 85.14%.
With `CCCC(=O)N1CCCCC1c1nc(N(C)C)ncc1-c1cc(C)no1` (configuration not stated) the “Percent Effect” value was 132.6%.
With `Cc1csc2c(=O)n3c(nc12)CCN(C(=O)c1ccnn1C)CC3` the “Percent Effect” value was 126.7%.
For `Cc1ccc(CNc2ccc(C(=O)N3CCNC(=O)C3)cn2)cc1`, the “Percent Effect” value was 3.114%.
For `CC(NC(=O)N1CCC(CC(N)=O)CC1)c1csc2ccccc12` (configuration not stated), the “Percent Effect” value was -9.558%.
For `Cc1ccc(C(=O)N2CCCCC2c2[nH]ncc2S(C)(=O)=O)cn1` (configuration not stated), the “Percent Effect” value was 107.9%.
In the case of `Cc1[nH]c(=O)[nH]c(=O)c1CN1CCCC(CCc2c(F)cccc2F)C1` (configuration not stated), the “Percent Effect” value is reported as -22.77%.
In the case of `O=C(NC1CCCCC1)[C@H]1CNC[C@@H](COc2cccnc2)C1`, the “Percent Effect” value is reported as 11.4%.
With `CC(C)N(C)[C@@H]1CCN(C(=O)[C@H]2CCCO2)[C@H]1Cc1cnn(C)c1` the “Percent Effect” value was -7.042%.
For `Fc1ccc(OCCCN2CCCC(Cn3cncn3)C2)cc1` (configuration not stated), the “Percent Effect” value was 107.3%.
`CCc1noc(CNc2nc(-c3cccnc3)nc3c2CCNCC3)n1` was tested, and the “Percent Effect” value was 3.724%.
With `CCn1c(CN(C)C)nnc1C1CCN(Cc2cccc(F)c2F)CC1` the “Percent Effect” value was 8.209%.
With `CN1CCN(Cc2cccnc2)C2(CCN(c3ncccn3)C2)C1=O.O=C(O)C(F)(F)F.O=C(O)C(F)(F)F` (configuration not stated) the “Percent Effect” value was -6.592%.
For `COc1ccc(-c2noc([C@@H](C)NC(=O)NC(C)(C)C)c2C(=O)O)cc1`, the “Percent Effect” value was -18.05%.
`CCc1ccc(C(=O)N2CCN(CC(C)O)CC2)o1` (configuration not stated) was tested, and the “Percent Effect” value was -6.937%.
In the case of `CCOc1ncccc1NC(=O)c1sccc1C`, the “Percent Effect” value is reported as -6.226%.
In the case of `COc1ccc(C(=O)N2C[C@@H](CN3CCOCC3)[C@@H](CO)C2)c(C)c1`, the “Percent Effect” value is reported as -1.833%.
With `CCN(C)C(=O)c1ncn2c(C3CCN(S(C)(=O)=O)CC3)ccnc12` the “Percent Effect” value was -14.84%.
In the case of `CCc1nnc2n1CCN(Cc1ccc(C(=O)N3CCCC3)cc1)C2`, the “Percent Effect” value is reported as 0.2623%.
With `CCOc1ccc(NC(=O)NCc2csc(NC)n2)cc1C` the “Percent Effect” value was -0.8345%.
In the case of `CN(Cc1ccoc1)C(=O)C1(Oc2ccc(Cl)cc2)CCNCC1`, the “Percent Effect” value is reported as 7.031%.
`O=C(CCOCC(F)(F)F)NS(=O)(=O)c1cccnc1` was tested, and the “Percent Effect” value was 3.556%.
In the case of `COCc1nnc(C(=O)N(C)Cc2cnc3ccccn23)o1`, the “Percent Effect” value is reported as -16.21%.
`CC(c1cccc(Cl)c1)N(C)CCS(=O)(=O)CCC(N)=O` (configuration not stated) was tested, and the “Percent Effect” value was 6.991%.
For `Cc1nc(C2CCN2c2ncccn2)cc(N(C)C)n1` (configuration not stated), the “Percent Effect” value was 87.93%.
For `O=C(CCCc1cccs1)N1CCC(N2CCNC2=O)CC1`, the “Percent Effect” value was 94.13%.
For `O=C(Cc1csc(-c2ccco2)n1)N1CCN(c2cnccn2)CC1`, the “Percent Effect” value was 16.12%.
With `CN(Cc1ccccc1NCc1ncc[nH]1)C(=O)c1cccs1` the “Percent Effect” value was 4.243%.
For `O=C(NCc1cccnc1)[C@H]1C[C@@H]2CCN(c3ccncn3)C[C@H]2O1.O=C(O)C(F)(F)F.O=C(O)C(F)(F)F`, the “Percent Effect” value was 98.22%.
For `CC(C)CC(CNC(=O)c1cccnc1Oc1cccnc1)N(C)C` (configuration not stated), the “Percent Effect” value was -29.76%.
For `CN(Cc1ncnn1C)c1ccnc(Cc2ccccc2)n1`, the “Percent Effect” value was -0.8819%.
In the case of `COc1cccc(S(=O)(=O)N2CCn3cnc(COCC4CC4)c3C2)c1`, the “Percent Effect” value is reported as -6.989%.
For `CN(C)C(=O)Cn1ccc2cc(NC(=O)N3CCSCC3)ccc21`, the “Percent Effect” value was -2.006%.
With `CN(C)CC1(O)CCN(C(=O)Cc2ccc(Cl)c(Cl)c2)C1` (configuration not stated) the “Percent Effect” value was -5.552%.
For `Cc1occc1C(=O)N1CC[C@@H]2[C@@H](CO[C@H]2CNS(C)(=O)=O)C1`, the “Percent Effect” value was -7.18%.
`C[C@@H]1CN(Cc2nc(C(N)=O)no2)CC[C@@]1(O)C1CC1` was tested, and the “Percent Effect” value was 3.604%.
In the case of `Cc1ncc(CN2CCC(c3ccnn3C)CC2)n1-c1ccccc1`, the “Percent Effect” value is reported as 4.232%.
`CC(C)c1nnc(NC(=O)N(C)Cc2ccc(C(N)=O)cc2)s1` was tested, and the “Percent Effect” value was 102.8%.
For `COc1cc(-c2nc3c([nH]2)CCCNC3=O)ccc1O`, the “Percent Effect” value was 101.7%.
`Cc1cc(S(=O)(=O)Nc2cccc(-n3cccc3)c2)sc1C(=O)O` was tested, and the “Percent Effect” value was -5.79%.
